Test results reported in PubChem BioAssay (NCATS).
Inconclusive results are not listed. The source made the active and inactive calls. Calls come from the whole dose curve; as a rule, active = well fitted curve in the direction sought with a large enough effect; inconclusive = small, poorly fitted or top-dose-only effect, or another doubt; inactive = no such curve, though single readings can be large; an effect the other way counts as inactive or inconclusive.

Key:
[1] = molecular target: Rap guanine nucleotide exchange factor 3 (Homo sapiens) (UniProt O95398); assay: Confirmatory qHTS for agonist of cAMP-regulated guanine nucleotide exchange factor 3 (EPAC1) (AID 1645881);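 note: EPAC1 catalysed release of BODIPY-GDP from Rap1B seen as fluorescence loss; 100% = effect of cAMP agonist control; nearly all actives have a fitted effect of over 75% in size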
Sequence of Rap guanine nucleotide exchange factor 3 (Homo sapiens) (O95398 whole entry, looked up): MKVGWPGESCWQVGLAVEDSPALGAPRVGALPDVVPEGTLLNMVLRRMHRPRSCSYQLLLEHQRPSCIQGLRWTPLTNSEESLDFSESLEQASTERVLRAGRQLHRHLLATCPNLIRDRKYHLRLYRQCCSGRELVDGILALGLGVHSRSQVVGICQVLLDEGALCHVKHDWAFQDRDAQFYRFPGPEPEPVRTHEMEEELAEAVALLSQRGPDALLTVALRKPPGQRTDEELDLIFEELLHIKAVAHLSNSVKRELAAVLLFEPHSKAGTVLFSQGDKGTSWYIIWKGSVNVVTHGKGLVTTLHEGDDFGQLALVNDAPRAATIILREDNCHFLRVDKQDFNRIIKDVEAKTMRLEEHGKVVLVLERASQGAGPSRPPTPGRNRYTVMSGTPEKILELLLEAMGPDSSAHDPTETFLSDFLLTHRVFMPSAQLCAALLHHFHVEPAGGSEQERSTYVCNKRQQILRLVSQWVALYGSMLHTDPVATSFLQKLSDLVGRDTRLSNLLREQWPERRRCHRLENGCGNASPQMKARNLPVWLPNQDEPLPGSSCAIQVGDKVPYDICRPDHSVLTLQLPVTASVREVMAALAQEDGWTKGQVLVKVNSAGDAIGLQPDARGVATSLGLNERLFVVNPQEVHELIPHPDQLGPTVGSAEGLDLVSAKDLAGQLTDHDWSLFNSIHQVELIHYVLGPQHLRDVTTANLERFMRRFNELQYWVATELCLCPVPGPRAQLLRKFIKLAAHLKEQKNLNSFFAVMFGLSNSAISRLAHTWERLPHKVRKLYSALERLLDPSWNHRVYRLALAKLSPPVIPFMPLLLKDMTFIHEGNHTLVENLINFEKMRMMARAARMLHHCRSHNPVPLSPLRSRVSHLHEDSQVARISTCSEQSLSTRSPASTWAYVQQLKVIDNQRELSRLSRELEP

[2] = molecular target: Rap guanine nucleotide exchange factor 4 (Homo sapiens) (UniProt Q8WZA2); assay: Confirmatory qHTS for agonist of cAMP-regulated guanine nucleotide exchange factor 4 (EPAC2) (AID 1645884);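 note: nucleotide exchange releases bodipy-GDP from Rap1 and this lowers its fluorescence; % is set by controls: 0 for no effect and ±100 for the full control effect; nearly all actives have a fitted effect of over 65% in size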
Sequence of Rap guanine nucleotide exchange factor 4 (Homo sapiens) (Q8WZA2 whole entry, looked up): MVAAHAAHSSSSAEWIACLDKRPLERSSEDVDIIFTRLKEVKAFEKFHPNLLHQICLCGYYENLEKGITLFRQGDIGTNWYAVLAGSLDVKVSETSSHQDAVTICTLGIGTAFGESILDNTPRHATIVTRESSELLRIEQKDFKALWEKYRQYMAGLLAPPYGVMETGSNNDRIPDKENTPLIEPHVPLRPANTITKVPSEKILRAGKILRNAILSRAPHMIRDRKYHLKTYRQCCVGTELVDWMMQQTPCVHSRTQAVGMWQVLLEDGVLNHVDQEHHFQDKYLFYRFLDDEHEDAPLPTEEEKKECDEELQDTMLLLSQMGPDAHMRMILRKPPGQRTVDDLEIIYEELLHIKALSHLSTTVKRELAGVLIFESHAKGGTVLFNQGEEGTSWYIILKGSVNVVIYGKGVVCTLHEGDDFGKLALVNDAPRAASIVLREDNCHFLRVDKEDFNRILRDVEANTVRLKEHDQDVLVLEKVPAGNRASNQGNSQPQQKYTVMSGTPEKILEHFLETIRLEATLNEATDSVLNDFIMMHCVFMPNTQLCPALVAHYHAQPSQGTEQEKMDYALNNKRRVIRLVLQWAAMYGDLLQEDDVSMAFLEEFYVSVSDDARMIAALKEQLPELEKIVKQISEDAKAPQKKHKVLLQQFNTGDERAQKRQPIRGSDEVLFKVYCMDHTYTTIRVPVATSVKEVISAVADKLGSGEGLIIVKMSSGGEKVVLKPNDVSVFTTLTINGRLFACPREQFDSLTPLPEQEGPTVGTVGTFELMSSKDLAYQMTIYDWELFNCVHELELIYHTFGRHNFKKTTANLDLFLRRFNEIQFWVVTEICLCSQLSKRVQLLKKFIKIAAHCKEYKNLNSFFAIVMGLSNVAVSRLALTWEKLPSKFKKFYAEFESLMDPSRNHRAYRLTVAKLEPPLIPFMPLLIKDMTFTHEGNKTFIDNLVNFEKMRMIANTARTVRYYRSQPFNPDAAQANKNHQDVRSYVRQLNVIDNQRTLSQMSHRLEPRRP

[3] = molecular target: Rap guanine nucleotide exchange factor 3 (Homo sapiens) (UniProt O95398); assay: Counterscreen qHTS for antagonist of cAMP-regulated guanine nucleotide exchange factor 3 (EPAC1) (AID 1645888);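 note: fluorescence loss as bound BODIPY-GDP is released from Rap1B; % of control where 0% means no effect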
How it was run: (§1)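 Rap1B–BODIPY-GDP (250 nM) with 50 uM GDP; compounds pin-transferred to 9.74 nM–152 uM final (activator) or from 7.32 nM upwards (inhibitor). Fluorescence Ex/Em 480/540 nm read at 5 and 30 min, then after adding cAMP or buffer, at room temperature.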

[4] = molecular target: Rap guanine nucleotide exchange factor 3 (Homo sapiens) (UniProt O95398); assay: Counterscreen qHTS for agonist of cAMP-regulated guanine nucleotide exchange factor 3 (EPAC1) (AID 1645889); note: % of control where 0% means no effect; nearly all actives have a fitted effect of over 40% in size
How it was run: as §1

O=C(Nc1nc(-c2ccc(F)cc2)cs1)C1CCN(C(=O)c2ccc(F)cc2)CC1
inactive: Potency [1] | Potency [2] | Potency [3]

Cc1ccc(CN(Cc2ccco2)C(=O)c2ccccc2Br)o1
inactive: Potency [1] | Potency [2] | Potency [3]

COc1ccc(-c2cc(N)n(S(=O)(=O)c3c(F)c(F)c(F)c(F)c3F)n2)cc1OC
inactive: Potency [1] | activation [2] 7.68% [at 17.1 µM, percent relative to cAMP agonist control] | activity change, negative = inhibition [3] 6.6% [at 30.8 µM]

Cc1cccc(NC(=O)CNC(=O)CCc2nc3sc4c(c3c(=O)[nH]2)CCCC4)c1C
inactive: Potency [1] | Potency [2] | Potency [3]

O=C1NC[C@H](Cc2ccc(O)cc2)N(C[C@@H]2CCCN2C[C@H](Cc2ccc(O)cc2)N2C[C@H](Cc3ccccc3)N(CC3CCCCCC3)C(=O)C2=O)C1=O
inactive: Potency [1] | Potency [2] | Potency [3]

CN(C)c1ccc(-c2[nH][nH]c(=O)c2NC(=O)c2ccc3ccccc3n2)cc1
inactive: Potency [1] | Potency [2] | Potency [3]

CC(C)C[C@H]1COCCS(=O)(=O)N1Cc1ccc(Cl)c(Cl)c1
inactive: Potency [1] | activation [2] 1.63% [at 17.1 µM, percent relative to cAMP agonist control] | activity change, negative = inhibition [3] -4.43% [at 30.8 µM]

C#Cc1ccc([C@@H]2C=C(C(=O)NCc3ccccc3)O[C@H](OCC)[C@H]2CCCO)cc1
inactive: Potency [1] | Potency [2] | Potency [3]

CCOC(=O)c1ccc(NC(=O)c2c(N)n(Cc3ccccc3)c(=O)[nH]c2=O)cc1
inactive: Potency [1] | Potency [2] | Potency [3]

Cc1cc(C)c(Cn2cnc3ccccc32)c(C)c1
inactive: Potency [1] | Potency [2] | Potency [3]

Oc1ccc(NCc2ccccc2OCc2ccccc2Cl)cc1
inactive: Potency [1] | Potency [2] | Potency [3]

C/C(=N/NS(=O)(=O)c1ccc(C(C)(C)C)cc1)c1ccc2c(c1)OCO2
inactive: Potency [1] | activation [2] 7.62% [at 17.1 µM, percent relative to cAMP agonist control] | activity change, negative = inhibition [3] -17.7% [at 30.8 µM]

N#C/C(=C(/O)c1ccccc1F)c1nc2cc(C(F)(F)F)ccc2s1
inactive: Potency [1] | activation [2] 1.01% [at 17.1 µM, percent relative to cAMP agonist control] | activity change, negative = inhibition [3] 14.7% [at 30.8 µM]

COc1cc(NC(=O)c2ccccc2NS(=O)(=O)c2ccc(Cl)s2)cc(OC)c1
inactive: Potency [1] | Potency [2] | Potency [3]

CC(=O)NC(c1ccccc1)c1c(O)ccc2ccccc12 (stereo unspecified)
inactive: Potency [1] | activation [2] 2.11% [at 17.1 µM, percent relative to cAMP agonist control] | activity change, negative = inhibition [3] -4.37% [at 30.8 µM]

FC(F)(F)C1=Nc2cccc3cccc(c23)N1
inactive: Potency [1] | Potency [2] | Potency [3]

CCCCC1CC2=C(C(=O)OC(C)(C)O2)C(c2ccc(Cl)cc2)O1 (stereo unspecified)
inactive: Potency [1] | Potency [2] | Potency [3]

COc1ccc(C)cc1NC(=O)c1ccc2c(SCC(=O)O)c3c(nc2c1)CCCC3
inactive: Potency [1] | Potency [2] | Potency [3]

CCOC(=O)c1c(NC(=O)c2ccc(S(=O)(=O)N(C)CC3CCCO3)cc2)sc2c1CCN(C)C2 (stereo unspecified)
inactive: Potency [1] | Potency [2] | Potency [3]

CCCCn1c(N)c(N(CCOC)C(=O)c2ccc(-c3ccc(C(C)=O)cc3)o2)c(=O)[nH]c1=O
inactive: Potency [1] | Potency [2] | Potency [3]

CCCCOC(=O)CCn1c(=S)oc2ccccc21
inactive: Potency [1] | Potency [2] | Potency [3]

CC(C)NC(=O)c1sc2nc(-c3cccs3)cc(-c3cccs3)c2c1N
inactive: Potency [1] | Potency [2] | Potency [3]

C[n+]1cccc2c(Br)ccc([O-])c21
inactive: Potency [1] | Potency [2] | Potency [3]

O=C1C(O)=C(O)C(=O)c2ccccc21
inactive: Potency [1] | Potency [2] | Potency [3]

C/C=C\C=C/C(=O)Nc1cccc(C2=NOC3(C2)C[C@H](C(N)=O)N(C(=O)c2ccc(OC)cc2)C3)c1 (stereo partly specified)
inactive: Potency [1] | Potency [2] | Potency [3]

CC(C)=CCc1c(O)ccc2c1OC(c1ccc(O)c(O)c1)CC2=O (stereo unspecified)
inactive: Potency [1] | Potency [2] | Potency [3]

O=C(Cc1c(Sc2ccccc2)c2ccccc2n1Cc1ccccc1)NCCO
inactive: Potency [1] | Potency [2] | Potency [3]

CC(C)=CCc1c(O)cc(O)c2c1OC(c1ccc(O)cc1)CC2=O (stereo unspecified)
inactive: Potency [1] | Potency [2] | Potency [3]

Nc1ccc(S(=O)(=O)Nc2nccs2)cc1N=Nc1ccccc1[N+](=O)[O-]
inactive: Potency [1] | activation [2] 0% [at 17.1 µM, percent relative to cAMP agonist control] | activity change, negative = inhibition [3] -16% [at 30.8 µM]

Cc1ccc2nc(-c3cccc(Br)c3)c(Cc3ccccn3)n2c1
inactive: Potency [1] | Potency [2] | Potency [3] | Potency [4]

COc1ccc(/C=N/NC(=O)c2ccccc2O)cc1Cn1nnc2ccccc21
inactive: Potency [1] | Potency [2] | Potency [3] | Potency [4]

CCOC(=O)C1C(=O)C=C(c2ccc(C)cc2)CC1c1ccccc1 (stereo unspecified)
inactive: Potency [1] | activation [2] 7.74% [at 17.1 µM, percent relative to cAMP agonist control] | activity change, negative = inhibition [3] -1.31% [at 30.8 µM] | activation [4] 8.22% [at 30.8 µM]

Cc1cc2c(N)cccc2nn1
inactive: Potency [1] | Potency [2] | Potency [3] | Potency [4]

CCOC(=O)c1c(C)[nH]c(C(=O)C(C)OC(=O)c2ccc(NC(=O)CC#N)cc2)c1C (stereo unspecified)
inactive: Potency [1] | Potency [2] | Potency [3] | Potency [4]

CCCCN(CCCC)Cc1cc(=O)oc2cc(OC)ccc12
inactive: Potency [1] | Potency [2] | Potency [3] | Potency [4]

Fc1ccc2cnc(-c3ccccc3)c(-c3ccc(C(F)(F)F)cc3)c2c1
inactive: Potency [1] | Potency [2] | Potency [3] | Potency [4]

O=C(Cc1ccc(Br)c2ccccc12)N/N=C/c1ccccn1
inactive: Potency [1] | Potency [2] | Potency [3] | Potency [4]

CC(=O)NC(c1ccc(Cl)cc1Cl)c1ccc2cccnc2c1O (stereo unspecified)
inactive: Potency [1] | Potency [2] | Potency [3] | Potency [4]

CC(C)CNC(=O)C1(C)CCCCCN1Cc1ccccc1-c1ccccc1 (stereo unspecified)
inactive: Potency [1] | Potency [2] | Potency [3] | Potency [4]

COC1=C/C(=C/c2c(N)n3nc(-c4ccc(C)cc4)sc3nc2=O)C=CC1=O
inactive: Potency [1] | Potency [2] | Potency [3] | Potency [4]

CCOC(=O)C1=C(N)Oc2ccc3ccccc3c2C1c1ccc(O)cc1 (stereo unspecified)
inactive: Potency [1] | Potency [2] | Potency [3] | Potency [4]

COc1ccccc1/C=C/C=c1\sc2nc(=O)c(Cc3ccccc3)nn2c1=O
inactive: Potency [1] | Potency [2] | Potency [3] | Potency [4]

Cc1cccc(OC(=O)Nc2ccc(C(=O)O)c(O)c2)c1
inactive: Potency [1] | activation [2] -3.1% [at 17.1 µM, percent relative to cAMP agonist control] | activity change, negative = inhibition [3] -25.7% [at 30.8 µM] | activation [4] -3.96% [at 30.8 µM]

CCc1cc(=O)oc2cc(C)cc(OCC(=O)N[C@@H](CSCc3ccccc3)C(=O)O)c12
inactive: Potency [1] | Potency [2] | Potency [3] | Potency [4]

Cc1ccc(C(=O)NNC(=O)c2ccccc2O)cc1S(=O)(=O)N1CCCCC1
inactive: Potency [1] | Potency [2] | Potency [3] | Potency [4]

COc1ccc(/C=C/C(=O)c2ccccc2)c(OC)c1
inactive: Potency [1] | activation [2] 0.603% [at 17.1 µM, percent relative to cAMP agonist control] | activity change, negative = inhibition [3] -16.1% [at 30.8 µM] | activation [4] -1.52% [at 30.8 µM]

O=C(Nc1ccncc1)c1cc2ccccc2cc1O
inactive: Potency [1] | Potency [2] | Potency [3] | Potency [4]

O=C(NCCc1ccccc1)c1cccc(NC(=O)c2ccccc2)c1
inactive: Potency [1] | Potency [2] | Potency [3] | Potency [4]

O=C(O)CSc1nnc(COc2cccc3ccccc23)n1Cc1ccccc1
inactive: Potency [1] | Potency [2] | Potency [3] | Potency [4]

O=c1oc2ccccc2n1Cc1ccccc1Cl
inactive: Potency [1] | Potency [2] | Potency [3] | Potency [4]

Cc1ccc(Nc2c([N+](=O)[O-])c(=O)oc3ccccc23)cc1C
inactive: Potency [1] | Potency [2] | Potency [3] | Potency [4]

CCC(=C(c1ccc(OC)cc1)c1ccc(OC)cc1)c1cn(CC(O)CN(CCO)CCO)c2ccccc12 (stereo unspecified)
inactive: Potency [1] | Potency [2] | Potency [3] | Potency [4]

CCOC(=O)[C@H]1[C@H]2COc3ccc(C)cc3[C@@H]2N2C(=O)c3cc(F)c(F)cc3NC(=O)[C@@]12C
inactive: Potency [1] | Potency [2] | Potency [3] | Potency [4]

C=C1SC(Nc2c(C)cccc2C)=NC12CCCCC2
inactive: Potency [1] | Potency [2] | Potency [3] | Potency [4]

CCOC(=O)[C@H](C)N1[C@H](C)[C@H](c2ccccc2)Oc2ccc(Cl)cc2S1(=O)=O
inactive: Potency [1] | activation [2] 3.08% [at 17.1 µM, percent relative to cAMP agonist control] | activity change, negative = inhibition [3] 6.25% [at 30.8 µM] | activation [4] 25.5% [at 30.8 µM]

Cc1noc(C)c1COc1ccccc1C(=O)N(C)Cc1ccc(C(C)(C)C)cc1
inactive: Potency [1] | Potency [2] | Potency [3] | Potency [4]

C[C@@H]1CCCCCCCCC(=O)OCCN1C(=O)OC(C)(C)C
inactive: Potency [1] | Potency [2] | Potency [3] | Potency [4]

Cc1ccc(C)c(Cn2nc(-c3ccccc3)ccc2=O)c1
inactive: Potency [1] | activation [2] -4.57% [at 17.1 µM, percent relative to cAMP agonist control] | activity change, negative = inhibition [3] 14.9% [at 30.8 µM] | activation [4] 3.62% [at 30.8 µM]

CCc1c(C2(O)CCCCC2)[nH]c2c(C(=O)OC)cc(Cl)cc12
inactive: Potency [1] | Potency [2] | Potency [3] | Potency [4]

O=C1[C@H](Cc2ccccc2)NCC=CC[C@@H](c2ccc(Cl)cc2)N1Cc1ccc(Cl)cc1
inactive: Potency [1] | Potency [2] | Potency [3] | Potency [4]

Cc1ccc2c(CC(=O)OCc3cc(=O)n4c(n3)sc3ccccc34)coc2c1
inactive: Potency [1] | Potency [2] | Potency [3] | Potency [4]

O=[N+]([O-])c1ccc(C=NNc2ccc(S(=O)(=O)O)cc2)cc1
inactive: Potency [1] | activation [2] -6.29% [at 17.1 µM, percent relative to cAMP agonist control] | activity change, negative = inhibition [3] -18.7% [at 30.8 µM] | activation [4] 6.23% [at 30.8 µM]

O=C(O)c1[nH]c2ccccc2c1C(c1cccc(O)c1)c1c(C(=O)O)[nH]c2ccccc12
inactive: Potency [1] | Potency [2] | Potency [3] | Potency [4]

COc1cccc(/C=C2/NC(=O)N(CC(=O)Nc3ccc(C)cc3)C2=O)c1OCc1cccc(C(=O)O)c1
inactive: Potency [1] | Potency [2] | Potency [3] | Potency [4]

O=C(CC1C[C@H](C(=O)N2CCCCC2)[C@@]2(CCc3ccccc3)c3[nH]c4ccccc4c3CCN2C1=O)NCCCn1ccnc1 (stereo partly specified)
inactive: Potency [1] | Potency [2] | Potency [3] | Potency [4]
